Bioassay records (PubChem)
In the library only some 3.4% were active in any assay of this set; here they are far more common.
esBAF inh: Bmi1 luciferase reporter increase in mESCs, primary screen, esBAF inhibitor project, mouse ES cells, Bmi1 luciferase knock-in, single point | 24 h; 100% = twice the neutral-well signal | reporter increase, % at 12.5 µM | 350,000 compounds, 2% hits | AID 602393, 2012; in the data active means activation above about 40%; inconclusive means no clear call, values can overlap the other calls;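 further: 0% = median of the plate's neutral control wells and 100% = double that signal; a rise in the Bmi1 reporter signal indicates esBAF inhibition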
MITF act: activators of MITF-driven TRPM1 promoter reporter, primary screen, cell-based, SK-MEL-5, luciferase, single point; SK-MEL-5 TRPM1-promoter luciferase, 24 h; % of positive control, neutral wells = 0; activation, % at 12.5 µM; 300,000 compounds, 0.75% hits; AID 588334, 2011;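 active means mean activation of at least 80% with every replicate also reaching 80%; inconclusive means mean reaches 80% but some replicate falls short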;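 further: 0% = neutral control wells and 100% = parthenolide positive control wells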
HIV Env fusion: inhibitors of HIV-1 Env-driven cell-cell fusion, primary screen, HeLa-JRFL effector, CEM21 target cells, luciferase | inhibition, % at 12.3 µM | 360,000 compounds, 1.1% hits;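 active means mean replicate inhibition score of at least 50 and every replicate individually at or above 50; inconclusive means only one of the two criteria met; inactive means mean below 50 and not all replicates reaching 50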;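 further: 0% = plate neutral controls and 100% = maraviroc near 300 nM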
miR122 inh: miR-122 Renilla sensor signal increase in Huh7, primary screen, miR-122 inhibitor project, cell-based, single point, plate reader | Huh7 miR-122 Renilla luciferase sensor, 48 h; neutral wells = 0, positive control = 100 | activation (reporter increase), % at 12.5 µM | 340,000 compounds, 0.3% hits | AID 602342, 2012;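 active means mean replicate activation score at least 90 and every replicate individually at or above 90; inconclusive means only one of the two criteria met; inactive means neither criterion met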;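 further: higher luciferase means less miR-122 activity so hits act as miR-122 inhibitors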
Wnt bcat act: Wnt/beta-catenin pathway activators, primary screen, cell-based, plate reader, single point | activation, % at 9.35 µM | 300,000 compounds, 1.2% hits | Wnt/beta-catenin reporter cell assay, activator; in the data active means activation above about 30%, passing the limit was not always enough; inconclusive means no clear call, values can overlap the other calls;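 further: 0% = neutral control wells and 100% = positive control wells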
Starred values were filed as active, the others as inactive; ? = inconclusive; . = no result shown; [ ] = dose if it differs, or a comment.

SMILES	esBAF inh	MITF act	HIV Env fusion	miR122 inh	Wnt bcat act
O=C(Nc1ccc(N2CCCC2)cc1)c1ccc2ccccc2c1	39.9	47.8	-85.3	11.7	32.1*
O=C(C[C@H]1CC[C@H](NC(=O)C2CCOCC2)[C@@H](CO)O1)Nc1ccc(-c2ccccc2)cc1	17.8	.	10.3[16.7 µM]	.	.
C=CCNC(=O)C1CCN(c2cc(C)nc(-c3ccccc3)n2)CC1	-3.0	-11.2	-4.7	5.6	-2.1
COc1ccc(C2OC3=C(Nc4cc(C)c(C)cc4N3)C2=O)cc1 (stereo unspecified)	56.4*	60.7	-46.8	.	21.4
CCS(=O)(=O)N1Cc2ccccc2CC1C(=O)Nc1ccc(NC(C)=O)cc1 (stereo unspecified)	.	-23.3	-38.6	-11.5	-4.1
Cc1ccc(-c2nc(CSCC(=O)N3CCOCC3)c(C)o2)cc1	.	.	27.8	.	.
O=C(CCN1CCCCC1)NCC[C@H]1CC[C@H](NC(=O)Nc2ccc(F)cc2)[C@@H](CO)O1	-3.3	.	-0.3[16.7 µM]	.	.
CON(C)c1nc(OCCNC(=O)OCc2ccc(Cl)cc2Cl)nc(N(C)C)n1	12.3	.	138.6*	1.9	.
Nc1cc2c(cc1Cl)-c1ccc(Cl)cc1C2	58.9*	.	.	-0.3	6.1
O=C(Nc1cccc(Cl)c1)OCCOC(=O)Nc1cccc(Cl)c1	-1.9	11.5	-29.6	-3.3	-5.2
CC1CCCCC12NC(=O)N(CC(=O)NC(=O)Nc1ccc3c(c1)OCCO3)C2=O (stereo unspecified)	56.7*	53.2	.	-4.5	3.0
CC(C)C[C@H]1CN([C@@H](Cc2ccc(O)cc2)CN2CCC[C@@H]2CN2C(=S)NC[C@@H]2Cc2ccccc2)C(=S)N1CC1CCCCCC1	-3.7	.	14.2	-2.2	-3.7
Cc1nc2ccc(-c3nc4ccccc4[nH]3)cc2[nH]1	.	54.6	-124.6	.	?
CS(=O)(=O)Nc1ccc2c(c1)[C@@H]1C[C@H](CC(=O)NCc3ccc(Oc4ccccc4)cc3)O[C@@H](CO)[C@@H]1O2	-29.9	.	4.3[16.7 µM]	20.2[16.7 µM]	.
Cc1nc(NC(=O)c2ccc3c(c2)OCO3)ccc1Br	.	128.6*	-103.6	.	-3.4
Cc1cccc(NC(=O)c2c(O)c3ccccc3[nH]c2=O)c1	48.6*	105.7*	-18.0	-6.9	41.0*
C[C@H]1CN([C@@H](C)CO)C(=O)c2cc(NS(=O)(=O)c3ccc(Cl)cc3)ccc2O[C@@H]1CN(C)C(=O)Nc1ccc(C(F)(F)F)cc1	2.8	.	-16.6[16.7 µM]	2.4[16.7 µM]	.
CCOC(=O)c1ccc(-n2[nH]c(-c3ccccc3)cc2=O)cc1	-2.1	.	57.7*	20.3	.
COc1ccc(CN2C(=O)c3cccc4cccc(c34)C2=O)cc1	.	-2.7	-6.1	2.5	41.4*
C=CC[n+]1c(-c2ccc(OC)c(OC)c2)csc1NNC(=O)Nc1ccccc1	-2.4	-30.4	74.1*	-2.2	-8.1
COCCn1c(C)cc(C(=O)CSc2nnnn2C2CCCC2)c1C	-66.3	0.1	60.3*	.	-5.4
COCC#Cc1ccc2c(c1)O[C@H](CN(C)S(=O)(=O)c1cccc(OC)c1)[C@H](C)CN([C@@H](C)CO)S2(=O)=O	-1.0	.	2.8[16.7 µM]	9.6[16.7 µM]	.
CO[C@@H]1CN(C)C(=O)c2cc(NC(=O)NC(C)C)ccc2OC[C@H](C)N(Cc2ccccn2)C[C@@H]1C	0.2	.	.	.	.
O=C(C[C@H]1CC[C@H](NC(=O)Nc2ccccc2F)[C@H](CO)O1)NCc1ccccc1	-8.1	.	-12.2[16.7 µM]	.	.
CC(C)OC(=O)N(C)C[C@@H]1OCc2ccccc2-c2ccccc2C(=O)N([C@@H](C)CO)C[C@@H]1C	-11.2	.	-7.9[16.7 µM]	.	.
SMILES	esBAF inh	MITF act	HIV Env fusion	miR122 inh	Wnt bcat act
O=C(N[C@@H]1CC[C@@H](CCn2cc(-c3ccccc3F)nn2)O[C@H]1CO)c1ccc2c(c1)OCO2	8.0	.	-0.6[16.7 µM]	.	.
O=C(COc1ccc(Cl)cc1Cl)c1ccc[nH]1	?	72.2	6.3	-4.7	33.2*
CC(C)NC(=O)Nc1ccc2c(c1)C(=O)N([C@@H](C)CO)C[C@@H](C)[C@@H](CN(C)C(=O)Nc1ccc(F)cc1)OCCCC[C@@H](C)O2	-1.5	.	80.3*[16.7 µM]	-2.0[16.7 µM]	.
CC(=O)N1[C@@H](CO)[C@@H](c2ccc(C3=CCCC3)cc2)[C@@H]1CNC(=O)CN(C)C	2.6	.	.	7.1[16.7 µM]	.
O=C(Nc1nc2ccccc2s1)NC1CCCCC1	.	86.2*	-168.6	11.0	42.5*
C[C@@H]1CCCCO[C@@H](CN(C)C(=O)c2ccccc2)[C@@H](C)CN([C@@H](C)CO)C(=O)c2cc(NC(=O)Nc3ccccc3)ccc2O1	-9.2	.	-11.0[16.7 µM]	3.9[16.7 µM]	.
COc1ccc(Cl)cc1NS(=O)(=O)c1cc(Cl)ccc1OC	-2.7	.	-55.3	255.0*	.
C[C@@H]1CCCCO[C@H](CN(C)C(=O)Cc2ccccc2)[C@@H](C)CN([C@@H](C)CO)C(=O)c2cc(NC(=O)Nc3ccc(C(F)(F)F)cc3)ccc2O1	-0.6	.	62.5*[16.7 µM]	-5.3[16.7 µM]	.
Cc1ccc(O)c(-c2cc(C(F)(F)C(F)F)nc(-c3ccccc3)n2)c1	-3.1	6.1	.	-5.5	.
COc1ccc2cc(CCNC(=O)c3cccs3)c(=O)[nH]c2c1	72.0*	90.1*	-188.1	-5.1	50.6*
N#C/C(=N\Nc1ccc(F)cc1)C(=N)N1CCCCC1	12.7	114.5*	.	-1.0	.
NS(=O)(=O)c1ccc(CNC(=O)c2ccc(S(=O)(=O)C(F)F)cc2)cc1	-5.4	3.6	6.8	-9.2	36.1*
CCC(=O)Nc1ccc2c(c1)C(=O)N(C)C[C@@H](OC)[C@H](C)CN(C(=O)c1ccncc1)[C@@H](C)CO2	-2.7	.	-5.6[16.7 µM]	5.9[16.7 µM]	.
O=C(NCCSc1ccccn1)c1ccc(Cl)cc1	27.2	69.1	-66.8	2.9	12.8
CC(C)NC(=O)N1[C@@H](CO)[C@H](c2ccccc2)[C@@H]1CNC(=O)CN(C)C	0.0	.	.	14.3[16.7 µM]	.
COCC(=O)N(C)C[C@H]1Oc2ncc(Br)cc2C(=O)N([C@H](C)CO)C[C@H]1C	0.1	.	79.9*[16.7 µM]	7.9[16.7 µM]	.
CC(C)NC(=O)N(C)C[C@@H]1Oc2ccc(NS(=O)(=O)c3ccc(Cl)cc3)cc2CC(=O)N([C@H](C)CO)C[C@H]1C	2.3	.	.	2.2[16.7 µM]	.
C[C@@H]1CN([C@H](C)CO)C(=O)c2cc(NS(C)(=O)=O)ccc2O[C@H]1CN(C)C(=O)Nc1ccc2c(c1)OCO2	-0.4	.	.	1.4[16.7 µM]	.
Nc1ccccc1SC1CC(=O)N(c2ccc(Cl)c(Cl)c2)C1=O (stereo unspecified)	3.4	-12.6	19.9	.	0.7
CCOC(=O)c1ccc(N=Cc2nc(-c3ccccc3)oc2OC(C)=O)cc1	15.4	-15.2	-2.9	-3.3	.
Cc1ccc(/C=N\Nc2nc3ccc(Cl)cc3[nH]2)o1	.	38.9	-24.1	-0.7	67.8*
Cc1cccc(N=[N+]([O-])c2cccc(C)n2)n1	56.5*	69.7	-55.9	10.2	13.1
C[C@@H]1CN([C@H](C)CO)C(=O)Cc2cc(NC(=O)CCN3CCOCC3)ccc2O[C@H]1CN(C)C(=O)NC1CCCCC1	2.0	.	7.2[16.7 µM]	-1.2[16.7 µM]	.
C[C@H]1CN([C@@H](C)CO)C(=O)c2cccc(NC(=O)Nc3cccc4ccccc34)c2O[C@H]1CN(C)C(=O)Nc1ccccc1	5.6	.	9.7[16.7 µM]	-6.6[16.7 µM]	.
COc1cc(C(=O)Nc2ccc(C(C)=O)cc2)c(Br)c(OC)c1OC	47.6*	51.4	-18.9	5.5	23.0
CCCNC(=O)N1CC2(CCN(S(=O)(=O)c3cccc(OC)c3)CC2)c2c(n(C)c3cc(OC)ccc23)[C@@H]1CO	.	.	-6.1[16.7 µM]	.	.
C[C@@H]1CN([C@@H](C)CO)C(=O)Cc2cc(NC(=O)Nc3ccc4c(c3)OCO4)ccc2O[C@H]1CN(C)Cc1ccncc1	-3.1	.	.	-5.3[16.7 µM]	.
